“And” between values parts separate entries of the source, which are not always exact repeats. Equal values may be shown once. In all, about 5,500 compounds went through this assay and about 2,000 (36%) were called active. Roughly 18% stayed inconclusive and do not appear here. Cut-off read from the data, not from the text of the source: active = normalized growth mostly below about 0.91 (no sharp cut-off); inconclusive = no clear call, values can overlap the other calls; inactive = mostly above about 0.92. Some of the results follow.
Experiment: chemical genetic growth profiling, strain panel (AID 1159580);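 note: tested at 20 µM; growth read once vehicle control cultures reached saturation at 30 °C; 1 = growth at the plate median or of vehicle wells; lower values mean less growth of the strain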
Conditions: S. cerevisiae deletion strains, growth OD

Measured: normalized growth

COc1cc2c(cc1OC)[C@@H]1C(=O)c3ccc4c(c3O[C@@H]1CO2)C=CC(C)(C)O4
inactive: locus YAL013W, strain DEP1, active compounds read low 0.993 | locus YAL021C, strain ccr4, active compounds read low 1.05 | locus YAL026C, strain drs2, active compounds read low 1.02 | locus YAL030W, strain snc1, active compounds read low 1.02 | locus YBL061C, strain skt5, active compounds read low 1.01 | locus YBR009C, strain hhf1, active compounds read low 0.938 | locus YBR021W, strain FUR4, active compounds read low 0.972 | locus YBR023C, strain chs3, active compounds read low 1.01 | locus YBR171W, strain sec66, active compounds read low 0.993 | locus YBR229C, strain ROT2, active compounds read low 0.99 | locus YBR231C, strain swc5, active compounds read low 0.99 | locus YBR279W, strain paf1, active compounds read low 1.01 | locus YCL011C, strain gbp2, active compounds read low 0.98 | locus YCL016C, strain dcc1, active compounds read low 1 | locus YCL029C, strain bik1, active compounds read low 0.971 | locus YCL069W, strain vba3, active compounds read low 1 | locus YCR088W, strain abp1, active compounds read low 1.01 | locus YDL005C, strain med2, active compounds read low 1.03 | locus YDL035C, strain GPR1, active compounds read low 0.976 | locus YDL040C, strain nat1, active compounds read low 1 | locus YDL074C, strain BRE1, active compounds read low 0.994 | locus YDL101C, strain DUN1, active compounds read low 0.976 | locus YDL134C, strain PPH21, active compounds read low 0.99 | locus YDL185W, strain tfp1, active compounds read low 0.97 | locus YDL192W, strain arf1, active compounds read low 0.964 | locus YDR001C, strain nth1, active compounds read low 1.01 | locus YDR069C, strain doa4, active compounds read low 1 | locus YDR101C, strain arx1, active compounds read low 0.988 | locus YDR137W, strain rgp1, active compounds read low 0.88 | locus YDR150W, strain NUM1, active compounds read low 0.987 | locus YDR159W, strain sac3, active compounds read low 0.898 | locus YDR162C, strain NBP2, active compounds read low 1.01 | locus YDR195W, strain ref2 1.1 | locus YDR297W, strain sur2, active compounds read low 0.993 | locus YDR318W, strain mcm21, active compounds read low 0.966 | locus YDR334W, strain swr1, active compounds read low 1.02 | locus YDR335W, strain msn5, active compounds read low 1.02 | locus YDR388W, active compounds read low 0.974 | locus YDR502C, strain sam2, active compounds read low 0.981 | locus YEL003W, strain gim4, active compounds read low 1.01 | locus YEL037C, strain rad23, active compounds read low 1.03 | locus YEL061C, strain CIN8 (second series), active compounds read low 1.02 | locus YEL061C, strain CIN8, active compounds read low 0.995 | locus YER015W, strain faa2, active compounds read low 1.01 | locus YER016W, strain bim1, active compounds read low 1.01 | locus YER110C, active compounds read low 0.962 | locus YER111C, strain swi4, active compounds read low 1.04 | locus YER155C, strain BEM2 (second series), active compounds read low 0.991 | locus YER155C, strain BEM2, active compounds read low 0.988 | locus YER167W, strain BCK2, active compounds read low 0.955 | locus YFR010W, strain ubp6, active compounds read low 1.01 | locus YGL078C, strain dbp3, active compounds read low 0.973 | locus YGL086W, strain mad1, active compounds read low 0.958 | locus YGL167C, strain pmr1, active compounds read low 1 | locus YGL173C, strain kem1, active compounds read low 0.978 | locus YGL227W, strain vid30, active compounds read low 1 | locus YGL240W, strain doc1, active compounds read low 0.98 | locus YGL248W, strain PDE1, active compounds read low 0.986 | locus YGL253W, strain hxk2, active compounds read low 0.996 | locus YGR078C, strain PAC10, active compounds read low 1.01 | locus YGR135W, strain pre9, active compounds read low 0.987 | locus YGR229C, strain SMI1, active compounds read low 0.983 | locus YGR252W, strain gcn5, active compounds read low 0.891 | locus YHR013C, strain ard1, active compounds read low 0.993 | locus YHR027C, strain rpn1, active compounds read low 1 | locus YHR030C, strain SLT2, active compounds read low 0.986 and 0.96 | locus YHR079C, strain IRE1 (second series), active compounds read low 0.987 | locus YHR079C, strain IRE1, active compounds read low 0.954 | locus YHR094C, strain hxt1, active compounds read low 0.978 | locus YHR129C, strain ARP1, active compounds read low 0.989 | locus YHR142W, strain chs7, active compounds read low 0.996 | locus YHR200W, strain rpn10, active compounds read low 0.965 | locus YIL066C, strain RNR3, active compounds read low 0.964 | locus YIL073C, strain SPO22, active compounds read low 0.937 | locus YIL125W, strain kgd1, active compounds read low 0.979 | locus YIR030C, strain dcg1, active compounds read low 0.979 | locus YJL092W, strain hpr5, active compounds read low 1 | locus YJL095W, strain BCK1 (second series), active compounds read low 0.988 | locus YJL095W, strain BCK1, active compounds read low 0.998 and 0.956 | locus YJL115W, strain asf1, active compounds read low 1.01 | locus YJL129C, strain trk1, active compounds read low 0.985 | locus YJL134W, strain LCB3, active compounds read low 0.975 | locus YJL154C, strain vps35, active compounds read low 1.01 | locus YJL164C, strain tpk1, active compounds read low 1 | locus YJL166W, strain qcr8, active compounds read low 0.959 | locus YJL168C, strain set2, active compounds read low 0.972 | locus YJL187C, strain SWE1 (second series), active compounds read low 0.993 | locus YJR043C, strain POL32, active compounds read low 0.987 | locus YJR066W, strain TOR1, active compounds read low 0.915 | locus YJR075W, strain HOC1, active compounds read low 0.973
active: locus YDR392W, strain spt3, active compounds read low 0.607

Reference: PubChem BioAssay AID1159580 (chemical genetic matrix, 2015)
